Many of the other results were omitted from the sample, so hits are more common in it than they were.
PRC2 inh: EZH2/PRC2 methyltransferase inhibitors, primary screen, biochemical, DELFIA time-resolved fluorescence, single point. hit rate 0.35% among 57,000. inhibition, % at 12.5 µM. Histone-lysine N-methyltransferase EZH2 (Homo sapiens), Q15910. PRC2 H3K27 methylation, DELFIA TRF, 1 h. AID 651548, 2012;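 active means mean inhibition of replicates at least 50% and every single replicate also reaching 50%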;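 further: dimethyl H3K27 on biotinylated H3 21-44 peptide detected by antibody; plate controls were median neutral control wells for no effect and median positive control wells for full effect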
Target sequence (Q15910 whole entry, looked up): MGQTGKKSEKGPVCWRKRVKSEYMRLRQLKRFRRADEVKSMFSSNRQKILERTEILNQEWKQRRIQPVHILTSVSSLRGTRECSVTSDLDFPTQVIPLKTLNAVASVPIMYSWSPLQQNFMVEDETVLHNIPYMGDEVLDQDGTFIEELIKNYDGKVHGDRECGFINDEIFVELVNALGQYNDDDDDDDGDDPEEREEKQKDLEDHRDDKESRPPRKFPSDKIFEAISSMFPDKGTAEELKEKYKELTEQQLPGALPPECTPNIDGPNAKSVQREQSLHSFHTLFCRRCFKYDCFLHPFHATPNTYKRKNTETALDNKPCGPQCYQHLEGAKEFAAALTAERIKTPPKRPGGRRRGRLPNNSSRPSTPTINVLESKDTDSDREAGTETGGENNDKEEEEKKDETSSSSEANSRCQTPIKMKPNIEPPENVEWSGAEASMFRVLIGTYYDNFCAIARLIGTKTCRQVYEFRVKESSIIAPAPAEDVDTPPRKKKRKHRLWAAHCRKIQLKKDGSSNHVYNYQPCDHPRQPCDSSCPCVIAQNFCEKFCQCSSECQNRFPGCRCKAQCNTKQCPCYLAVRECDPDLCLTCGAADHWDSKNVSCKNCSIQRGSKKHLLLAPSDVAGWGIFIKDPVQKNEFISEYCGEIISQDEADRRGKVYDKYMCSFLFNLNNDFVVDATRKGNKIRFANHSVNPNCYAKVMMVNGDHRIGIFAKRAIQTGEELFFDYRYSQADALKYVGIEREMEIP
Starred values were filed as active, the others as inactive.

SMILES | PRC2 inh
COc1ccc([Si](C)(C)[C@@H]2[C@@H](CC(=O)N3Cc4ccccc4C[C@H]3CO)O[C@]3(C(=O)N(C)c4c(Br)cc(C)cc43)[C@H]2C)cc1 | 17.8
O=C(CSc1nnc(-c2ccncc2)n1-c1ccc(F)cc1)c1ccc(Cl)cc1 | -7.0
COc1ccc(-c2coc3c(OC)c(O)ccc3c2=O)cc1 | 0.6
COc1cc(C2OCC3(OC4OC(CO)C(O)C(O)C4O)C(c4ccc(O)c(OC)c4)OCC23)ccc1O (centres undefined) | -20.9
O=C(Cn1cnc2sc(-c3ccccc3)cc2c1=O)Nc1ccccc1 | 7.3
CS(=O)(=O)N(CC(=O)Nc1ccc(Cl)c(Cl)c1)c1ccc(Br)cc1 | 54.6*
CC(C)(c1ccc(NS(=O)(=O)C(F)(F)F)cc1)c1ccc(C(C)(C)c2cccc(NS(=O)(=O)C(F)(F)F)c2)cc1 | 51.9*
C[C@@H]1CC[C@@]23CCC4(C)[C@@](C=CC5[C@@]6(C)CC[C@H](O)C(C)(C)C6CC[C@]54C)(OC2=O)C3[C@H]1C (some centres undefined) | 3.4
Brc1ccc2noc(-c3ccccc3)c2c1 | 62.9*
COc1ccc(OC)c(/C=C/C(=O)O)c1 | 4.0
O=C(O)CN(c1ccc([N+](=O)[O-])cc1)S(=O)(=O)c1ccccc1 | -14.3
Cc1cc(-c2ccc(N=Nc3cc(S(=O)(=O)O)c4ccccc4c3N)c(C)c2)ccc1N=Nc1cc(S(=O)(=O)O)c2ccccc2c1N | 99.3*
Cc1ccc(S(=O)(=O)N(C)CC(=O)Nc2ccc3ccccc3c2)cc1 | 6.7
Nc1c(S(=O)(=O)O)cc(Nc2ccc(Cl)cc2)c2c1C(=O)c1ccccc1C2=O | 67.6*
COc1cc(O)c2c(=O)c(OC3OC(CO[C@@H]4O[C@@H](C)[C@H](O)[C@@H](O[C@@H]5O[C@@H](C)[C@H](O)[C@@H](O)[C@H]5O)[C@H]4O)C(O)C(O)C3O)c(-c3ccc(O)cc3)oc2c1 (some centres undefined) | 8.0
CCOC(=O)c1c(NC(=O)COc2cc(C)ccc2C)sc2c1CCC2 | -24.4
N#Cc1ccc(/C=N/NC(=O)CCCCCC(=O)O)cc1 | -10.3
COc1ccc(-c2coc3c(OC)c(OC)cc(OC)c3c2=O)cc1 | 6.6
O=C(CCCCC(=O)N/N=C/c1cccnc1)NO | -26.7
C[C@H](CO)N1C[C@H](C)[C@@H](CN(C)Cc2ccccc2)Oc2ccc(NS(=O)(=O)c3cccs3)cc2C1=O | 8.1
NCCCCCCNS(=O)(=O)c1cccc2c(Cl)cccc12 | -10.7
CO[C@@H](CN(C)S(=O)(=O)c1ccc(C)cc1)[C@@H](C)CN(Cc1ccccc1Cl)[C@@H](C)CO | 37.9
COc1ccc(-c2nc(SCc3ccc(OC)c([N+](=O)[O-])c3)n[nH]2)cc1 | -5.2
COc1ccc(C(C)=O)c(O)c1 | -2.7
O=C(CCCCCCC(=O)Nc1ccccc1O)N/N=C/c1ccc(-c2ccccc2)c(F)c1 | 51.0*
SMILES | PRC2 inh
Cc1c(Br)ccc(NC(=O)CSc2nnc(-c3ccc(Cl)cc3)n2C)c1C | 7.9
Cc1cnn(CCCNC(=O)c2cc(-c3cccnc3)nc3ccc(Cl)cc23)c1 | -3.6
O=C(COc1ccccc1)Nc1scc2c1c(=O)oc1ccccc12 | 11.2
Cc1cc(CSc2cc(C)c(Cl)cc2C)no1 | 56.2*
CC1(CO)C=Cc2c(cc(O)c3c(=O)c(-c4ccc(O)cc4)coc23)O1 (centres undefined) | 64.9*
OC(CNCc1ccccc1)Cn1c2ccccc2c2ccccc21 (centres undefined) | -8.3
CCCCCCCCC(=O)NCc1cc(OC)c(O)cc1I | 12.3
COc1cc(/C=C/C(=O)O[C@@H]2C[C@@](O)(C(=O)O)C[C@@H](O)[C@@H]2O)ccc1O | 89.8*
O=C(CCNc1ccc(Oc2ccccc2)cc1)c1ccco1 | 10.9
Cc1ccc(C)c(C(Nc2ccccn2)c2ccc3ccc(C)nc3c2O)c1 (centres undefined) | -14.8
O=C(CCCCCC(=O)N/N=C/c1ccc(O)cc1O)NO | 5.3
O=C(NO)c1cccc(C(=O)N/N=C/c2cc(Br)cc(Br)c2O)c1 | -26.7
O=C(CC(Sc1ccc(Cl)cc1)c1ccc(Cl)cc1)C1CC1 (centres undefined) | 53.4*
c1ccc(Cn2c3ccccc3n3c(SCc4nc5ccccc5[nH]4)nnc23)cc1 | -2.2
O=C(O)CCCCCC(=O)N/N=C/c1ccccc1 | -0.1
CC(C)c1ccccc1OCC(=O)Nc1ccccc1C(N)=O | -1.9
O=C(NO)c1ccc(C(=O)N/N=C/c2ccccc2C(=O)O)cc1 | 5.0
Cn1nnnc1SCC(=O)Nc1ccc([N+](=O)[O-])cc1 | 4.3
O=C(NO)c1cccc(C(=O)N/N=C/c2cc3ccccc3n2S(=O)(=O)c2ccccc2)c1 | -59.0
N#CC(OC1OC(COC2OCC(OC(=O)/C=C/c3ccc(OC4OC(CO)C(O)C(O)C4O)cc3)C(O)C2O)C(O)C(O)C1O)c1ccccc1 (centres undefined) | 90.4*
COc1cc(/C=N/NC(=O)CCCCCC(=O)Nc2ccccc2O)c(Br)cc1O | -1.6
C/C=C/[C@H](CCn1cc(CCO)nn1)[Si](C)(C)c1ccc(OC)cc1 | 26.8
COc1ccc(C2Oc3c(OC)cc(/C=C/COC4OC(CO)C(O)C(O)C4O)cc3C2CO)cc1OC (centres undefined) | -6.6
COc1cccc(-c2cc(C(F)(F)F)n3nc(C(=O)Nc4c(C#N)cnn4C)cc3n2)c1 | -0.9
O=C(NO)c1cccc(C(=O)N/N=C/c2ccc(O)c3ccccc23)c1 | -3.2
SMILES | PRC2 inh
O=C(O)CCCCCCC(=O)N/N=C/c1ccc(C(F)(F)F)cc1 | 2.6
COc1ccc(NC(=O)CSc2n[nH]c(N)n2)cc1Cl | -12.9
Oc1ccc(/C=C/c2cc(O)cc(O)c2)cc1 | -7.7
C[C@H]1CN([C@@H](C)CO)S(=O)(=O)c2ccc(Br)cc2O[C@H]1CN(C)Cc1ccc(F)cc1 | 23.8
CC(C)C1CCC2(C)CCC(O)C(C)(O)C2C1OC(=O)/C=C/c1ccccc1 (centres undefined) | 4.7
C[C@@H]1CN([C@@H](C)CO)C(=O)c2cc(NS(=O)(=O)c3cccs3)ccc2O[C@@H]1CN(C)Cc1ccccc1 | 0.6
Nc1c(S(=O)(=O)O)cc(Nc2cccc3ccccc23)c2c1C(=O)c1ccccc1C2=O | 82.3*
Cc1ccc(C)c(OCCCCSc2ncccn2)c1Cl | 55.6*
C[C@@H]1O[C@@H](O[C@@H]2[C@@H](O)[C@H](Oc3cc(O)c4c(c3)OC(c3ccc(O)cc3)CC4=O)O[C@H](COC3OCC(O)C(O)C3O)[C@H]2O)[C@H](O)[C@H](O)[C@H]1O (some centres undefined) | -14.3
O=C(NC1CC1)C1=C[C@H](c2csc3ccccc23)C[C@H](OCc2ccc(CO)cc2)O1 | 3.5
C[C@@H]1CN([C@H](C)CO)S(=O)(=O)c2ccc(/C=C/c3ccccc3)cc2O[C@H]1CN(C)Cc1ccccc1 | 10.2
COc1ccc(C(NC(=O)c2ccccc2)c2ccc3cccnc3c2O)c(OC)c1 (centres undefined) | 5.3

Screens as filed in PubChem.
